# High-throughput results (PubChem)
# CXXC DNA block: qHTS Fluorescence Polarization Assay for Inhibitors of MLL CXXC domain - DNA interaction. Histone-lysine N-methyltransferase 2A (Homo sapiens), Q03164. MLL-CXXC / FITC-HOXA9 DNA fluorescence polarization. Potency, µM (doses to about 115 µM), inactives show top-dose activity change, negative = inhibition, hits mostly inhibitors. actives 0.037% (n = 290,000); active means well fitted inhibition curve with a large enough effect in the polarisation, with a control signal flat, not every such curve was filed as active; inconclusive means small, poorly fitted or top-dose-only effect, or effect the other way, or a change in a side signal; inactive means no such curve, though single readings can be large or run the other way; the % refers to the polarisation; further: potency means the concentration at half of the fitted maximal effect
#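 Fluorescence polarization: 7 uM MLL-CXXC (stock) preincubated 5 min with compounds, then 50 nM fluorescein-HOX-A9 DNA (stock) added; 30 min ambient. Buffer 50 mM Tris-HCl pH 7.5, 50 mM NaCl, 1 mM DTT, 0.05% BSA.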
# Menin-MLL TR inh: qHTS Assay for Inhibitors Targeting the Menin-MLL Interaction in MLL Related Leukemias: Competition With Texas Red Labeled MLL-derived Mutant Peptide; O00255; Menin + Texas Red MLL mutant peptide, fluorescence polarization; Potency, µM (top dose mostly 61.6 µM), inactives show at the highest dose FP activity change, negative = inhibition, actives largely listed as inhibitors; actives 0.23% (n = 270,000); AID 1768, 2009; active means well fitted inhibition curve with a large enough effect in the polarisation, with a control signal flat, not every such curve was filed as active; inconclusive means small, poorly fitted or top-dose-only effect, or effect the other way, or a change in a side signal; inactive means no such curve, though single readings can be large or run the other way; the % refers to the polarisation; further: potency means the concentration at half of the fitted maximal effect; % of control where 0% means no effect
# Menin-MLL FL inh: qHTS Assay for Inhibitors Targeting the Menin-MLL Interaction in MLL Related Leukemias: Competition With Fluorescein Labeled MLL-derived Peptide. Fluorescence polarization, fluorescein-MLL peptide displacement from menin. FP activity change, % at 61.4 µM. 290,000 tested, under 10 active; active means well fitted curve in the direction sought with a large enough effect in the polarisation, not every such curve was filed as active; inconclusive means small, poorly fitted or top-dose-only effect, or effect the other way, or a change in a side signal; inactive means no such curve, though single readings can be large or run the other way; the % refers to the polarisation; further: % of control where 0% means no effect
# PINK1 expr mod: A Quantitative High throughput Screen to Identify Chemical Modulators of PINK1 Expression | actives 0.2% (n = 410,000) | Potency, µM (top dose mostly 76.6 µM), for the others: top-dose activation (PINK1 increase), most hits filed as activators | PINK1 immunofluorescence, high-content cytometry, 24 h | AID 624263, 2012; active means well fitted activation curve with a large enough effect; inconclusive means small, poorly fitted or top-dose-only effect; cell line not stated here; further: potency means the concentration at half of the fitted maximal effect; % of control where 0% means no effect; nearly all actives have a fitted effect of over 65% in size
#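 PINK1 protein, normally rapidly degraded, was detected by immunofluorescence after 24 hour compound treatment of a stable cell line. Titration data (5 concentrations) came from laser-scanning cytometry, with CCCP-treated wells as controls.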
# Epigenetic reg: Quantitative High-Throughput Screen for Regulators of Epigenetic Control; actives 0.2% (n = 280,000); Potency, µM (top dose mostly 53.9 µM), for inactives: at the top dose GFP activation, usual class: activators; murine LDR cells, GFP reporter derepression, 30 h; active means well fitted activation curve with a large enough effect; inconclusive means small, poorly fitted or top-dose-only effect; further: potency means the concentration at half of the fitted maximal effect; % of control where 0% means no effect; nearly all actives have a fitted effect of over 60% in size
#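 Derepression of a silenced CMV-GFP reporter in murine LDR cells is scored by enumerating GFP-positive cells with a laser-scanning microplate cytometer after 30 hours of treatment at 37 C.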
# ClpP mod: qHTS Assay for Activators of ClpP. actives 1.9% (n = 340,000). purified B. subtilis ClpP, FRET peptide cleavage, 20 min. ATP-dependent Clp protease proteolytic subunit (Bacillus subtilis (strain 168)), P80244. AID 651965, 2013. Potency, µM (doses to about 57.5 µM), for the others: at the top dose activity change, negative = active; active means well fitted falling curve with a large enough effect; inconclusive means small, poorly fitted or top-dose-only effect; inactive means no such curve, though single readings can be large or run the other way; further: potency means the concentration at half of the fitted maximal effect; the source files actives as falling curves though it sought activators and does not explain the sign; nearly all actives have a fitted effect of over 65% in size
# Target sequence (P80244 whole entry, looked up): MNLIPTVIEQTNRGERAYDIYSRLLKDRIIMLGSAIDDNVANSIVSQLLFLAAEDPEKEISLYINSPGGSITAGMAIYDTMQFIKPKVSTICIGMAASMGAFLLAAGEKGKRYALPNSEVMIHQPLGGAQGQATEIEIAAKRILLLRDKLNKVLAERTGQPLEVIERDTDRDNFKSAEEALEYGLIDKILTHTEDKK
#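 Purified B. subtilis ClpP, 10 microg/mL final in Tris/HCl pH8 with KCl, BSA, glycerol and Tween-20, cleaved an Abz/nitrotyrosine-quenched decapeptide. Fluorescence (ex 320, em 430) was read at 0 and 20 min at room temperature. Delta was normalized to 5.8 microM ADEP and DMSO/no-enzyme controls.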
# Starred values were filed as active, the others as inactive; ? = inconclusive; · = not tested or not shown; [ ] = remark or other dose. Most compounds without a hit are left out; they make up all but 1.9% or so of the library.
SMILES,CXXC DNA block,Menin-MLL TR inh,Menin-MLL FL inh,PINK1 expr mod,Epigenetic reg,ClpP mod
COCCCNC(=O)CN1C(=O)c2c(c3ccccc3n2C)C1c1ccc(OC)cc1 (stereo unspecified),·,·,·,0%,0%,32µM*
CN(C1CCCCC1)S(=O)(=O)c1ccc(NC(=O)C2CCCCC2C(=O)O)cc1 (stereo unspecified),6%,-5%,4,-2%,-1%,32µM*
CCn1c(SCC(=O)NCc2ccco2)nnc1-c1ccc(N(C)C)cc1,·,·,·,0%,·,-7%
Cc1cc2ccccc2c(=O)n1CC(=O)NCC1COc2ccccc2O1 (stereo unspecified),1%,-18%,4,1%,0%,25µM*
C#CCOC(=O)Nc1ccc(=O)n(Cc2c(Cl)cccc2Cl)c1,5%,·,0,·,2%,28µM*
COc1ccc(C(=O)C(CCC(CNC(C)(C)C)C(=O)c2ccc(OC)cc2)CNC(C)(C)C)cc1 (stereo unspecified),-1%,-2%,0,-1%,1%,28µM*
COC1C(CO)OC(n2c3c(Cl)cccc3c3c4c(c5c6cccc(Cl)c6[nH]c5c32)C(=O)NC4=O)C(O)C1O (stereo unspecified),·,·,·,40µM*,·,0%
CC1(C)Cc2c(C#N)c(N3CCOCC3)nc(Cc3ccccc3)c2CO1,-5%,?,-1,4%,-2%,?
CCOC(=O)c1ccccc1NC(=O)c1ccccc1SC,4%,-7%,-1,-2%[38.3 µM],-1%,-1%
CC(=O)Nc1ccccc1-c1nc(CNC(=O)c2cc(C)ccc2C)c(C)o1,·,·,·,1%,·,·
C=C1C=C(C(F)F)n2ncc(C(=O)N3CCc4ccccc4C3)c2N1,·,·,·,0%,·,-2%
CN(C)CCCNC(=S)NCCNc1nc2cc3c(cc2cc1C#N)OCO3,3%,-6%,-1,-1%,3%,4%
C=CCN(CC=C)Cc1c(C)[nH]c2ccc(C(=O)OCC)cc2c1=O,8%,?,3,-4%[38.3 µM],-2%,28µM*
CCn1nc(C)c(CN2Cc3ccccc3OC(c3ccccc3OC)C2)c1C (stereo unspecified),·,·,·,-1%,·,·
CCN(CC)c1nn2c(=O)c(C(=O)NCc3cccc(C)c3)cnc2s1,·,·,·,0%,1%,?
O=C(NN=C1CCCC1)c1[nH]c2ccc(Br)cc2c1-c1ccccc1,0%,·,6,1%,?,·
C/C(=N\NC(N)=O)c1ccccc1,10%,-14%,7,1%,-4%,·
CCCN1CCN(CCCNC(=O)Cn2c(-c3cccs3)cc3cc(Cl)ccc32)CC1,·,·,·,1%,-1%,32µM*
C/C(=N\Nc1ccc(F)cc1F)c1ccc(N2CCOCC2)cc1,-13%,8%,1,-1%,3%,-3%
COCc1c(C(=O)NC2CCCC2)cnn1-c1nccc(-c2ccco2)n1,·,·,·,0%,·,·
c1cc2ccc3ccc(-n4cnnn4)c4ccc(c1)c2c34,36%,-1%,9,0%,?,28µM*
COc1cccc2[nH]c3c(Cl)ncnc3c12,-3%,?,-2,7%,-3%,16µM*
CCOc1cccc(C(=O)NC(=S)Nc2ccc(N3CCN(CC)CC3)cc2)c1,-2%,7.1µM*,-8,-1%,4%,·
CC(=O)OC[C@H]1O[C@@H](Sc2cccc3cccnc23)[C@H](OC(C)=O)[C@@H](OC(C)=O)[C@@H]1OC(C)=O,6%,5%,2,0%,-2%,14µM*
CCOc1ccc(-n2ccc(=O)c(C(=O)O)n2)cc1,-9%,1%,-2,1%,·,·
SMILES,CXXC DNA block,Menin-MLL TR inh,Menin-MLL FL inh,PINK1 expr mod,Epigenetic reg,ClpP mod
CCOC(=O)N1CCN(C(=S)NC(=O)c2ccc(F)c(F)c2)CC1,-4%,5%,-3,7%,0%,28µM*
CCN(CC)C(=O)Cn1cc(C(=O)C(=O)NCC2COc3ccccc3O2)c2ccccc21 (stereo unspecified),6%,-2%,-20,2%,1%,20µM*
CCCCSc1nc(SCC(=O)NCc2ccco2)c2c3c(sc2n1)COC(C)(CC)C3 (stereo unspecified),-13%,1%,4,·,-1%,-1%
Cn1c(=O)c(Sc2ccccc2)c(O)c2ccccc21,2%,·,-3,3%,3%,?
CC1=CC(c2ccccc2)n2nc(NS(=O)(=O)c3ccc(C)cc3)nc2N1 (stereo unspecified),6%,10%,-1,-3%[38.3 µM],2%,?
O=C(Nc1cc(F)ccc1F)c1cnn2c1NC(=C1CC1)C=C2C(F)F,·,·,·,0%,·,0%
Cc1ccc(/C=C/c2nnc(-c3cccc(C)c3)o2)cc1,13%,-12%,-3,1%[38.3 µM],-1%,32µM*
COCc1cc(C)nc(OCC(=O)N/N=C/c2ccccc2O)c1C#N,-2%,2%,0,-1%,-4%,·
CCSC1=N/C(=C\C=C2/Oc3ccccc3N2CC)C(=O)S1,?,·,?,19%,11µM*,·
Cc1ccc2c(c1)-c1cc(C)nn1C(c1ccc3c(c1)OCO3)N2 (stereo unspecified),4%,17%,1,2%,-2%,13µM*
COc1cccc(CNC(=O)c2cc3oc4ccccc4c3n2C)c1OC,-14%,-1%,3,1%,2%,25µM*
CCC1CN(CCNC(=O)c2cccc(C(=O)OC)c2)Cc2cc(OC)ccc2O1 (stereo unspecified),·,·,·,0%,·,·
C(=Nc1ccc(Nc2ccccc2)cc1)c1ccc2ccccc2c1,7%,?,4,3%,0%,14µM*
Cc1cccc(CNC(=O)c2ccc(Cn3c(=O)c4cccn4c4cccnc43)cc2)c1,·,·,·,0%,18µM*,5%
CCCc1nc(NC2CCCCC2)c(C#N)c2c1COC(C)(C)C2,1%,-1%,2,7%[38.3 µM],8%,35µM*
O=C(N[C@@H]1c2ccccc2C2(CCN(Cc3c(O)ccc4ccccc34)CC2)[C@H]1O)c1ccccc1,·,·,·,0%,·,·
CC(=O)c1ccc(C(=O)N2CCc3c(cnc(C)c3CNC(=O)c3ccc4c(c3)OCO4)C2)s1,·,·,·,-1%,·,·
COc1c(Cl)cc(Cl)cc1/C=C(\C#N)c1nc2ccccc2[nH]1,·,·,·,6%,?,20µM*
COc1ccc(/C=C/C(=O)OCC(=O)Nc2ccc(C)cc2)cc1S(=O)(=O)N1CCOCC1,3%,14%,6,0%,-1%,7.9µM*
N#C/C(=C\C1CC=CCC1)c1nc2ccccc2[nH]1 (stereo unspecified),8%,29%,16,4%[38.3 µM],1%,32µM*
